# Test results from PubChem BioAssay (NCI).
# Compounds without any hit were thinned out: in the full panel of roughly 83,000, 20% have a hit.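 The test compound was applied at a single concentration to cells in 96-well plates for 48 hours, and percent growth was recorded.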 Active and inactive are the calls of the source. Rule for the calls: active = growth percent below 10; inactive = the rest.
# Tested on: HL-60(TB) leukemia
# Assay: NCI-60 one-dose screen, 48 h (100 = growth as untreated, 0 = no growth, -100 = all killed)
# Details: 10 µM unless noted
row,SMILES,growth
1,S=c1[nH]nc(Cc2ccccc2)c(=S)[nH]1,98.5% (inactive)
2,C=C(C)[C@@H]1CC[C@]2(C(=O)NCC(=O)O)CC[C@]3(C)[C@H](CC[C@@H]4[C@@]5(C)Cc6c([nH]c7ccccc67)C(C)(C)[C@@H]5CC[C@]43C)[C@@H]12,101% (inactive)
3,Nc1nc(NC2CC2)c2ncn(C3C=CC(CO)C3)c2n1 (stereo not drawn),86.6% (inactive)
